Inconclusive results are not listed. A call without a number means that no potency is given here. Calls of active or inactive are those of the source. Calls follow the shape of the full dose curve.
Test: qHTS for Inhibitors of Cell Surface uPA Generation: Wild-type Protective Antigen (WT-PrAg) Counterscreen for Cherry-picked Compounds
Details: cells, WT protective antigen toxicity counterscreen; series mostly up to 115 µM

| SMILES | Potency |
| --- | --- |
| O=C(O)c1cc(N=Nc2c(O)[nH]c3ccc([N+](=O)[O-])cc23)ccc1Cl | inactive |
| Cc1cc(C)cc(NC(=O)C(OC(=O)c2ccc(O)cc2)c2ccccc2)c1 (centres undefined) | inactive |
| COc1ccc(C(=O)CC2(C(=O)O)CCCCC2)cc1 | inactive |
| COc1ccccc1NS(=O)(=O)c1cc(NC(=O)CCc2nc3ccccc3c(=O)[nH]2)ccc1C | inactive |
| COc1ccc2cc(CCNC(=O)c3ccc4c(c3)OCO4)c(=O)[nH]c2c1 | inactive |
| CN(C)CCNC(=O)Nc1ccc([N+](=O)[O-])cc1 | inactive |
| COc1ccc(C(C)=O)cc1CSC(=N)N | inactive |
| Cc1ccc(NC(=O)CSc2nncn2N)cc1C | inactive |
| CC/C(=N\Nc1ccccc1[N+](=O)[O-])c1ccc(O)cc1 | inactive |
| COc1ccc(-c2cc3nc(C)cc(-c4ccc(OC)cc4)n3n2)cc1 | inactive |
| Cc1cc(C)n(-c2cc(C(=O)O)cc(C(=O)O)c2)n1 | inactive |
| CCOC(=O)c1ccc(N=Cc2c(O)n(-c3ccc(OC)cc3)c(=S)[nH]c2=O)cc1 | inactive |
| CC(=O)Nc1c2c(nn1-c1cccc(C)c1)CSC2 | inactive |
| COc1ccc(C(=O)OCC(=O)N(C)C2CCS(=O)(=O)C2)cc1S(=O)(=O)N(C)Cc1ccccc1 (centres undefined) | inactive |
| O=C(NCCN1CCOCC1)c1ccccc1Cl | inactive |
| COCc1cc(C)nc2sc(C(=O)Nc3nccs3)c(N)c12 | inactive |
| CCOC(=O)c1c(NC(=O)CC2SC(N)=NC2=O)sc2c1CCC(C)C2 (centres undefined) | inactive |
| O=C(COC(=O)c1cccc([N+](=O)[O-])c1)NNC(=O)c1cccs1 | inactive |
| CCc1ccccc1N1C(=O)CC(Sc2nccc(C)n2)C1=O (centres undefined) | inactive |
| Cc1ccsc1/C=C(\C#N)C(=O)NC1CCS(=O)(=O)C1 (centres undefined) | inactive |

| SMILES | Potency |
| --- | --- |
| CCOC(=O)c1ccccc1N=Cc1c(O)c2ccccc2oc1=O | inactive |
| CC(O)[C@H]1CNC(=O)C(=O)N1CCc1cccc(F)c1 (some centres undefined) | inactive |
| COc1ccc(NS(=O)(=O)c2c(C)n(C)c(=O)n(C)c2=O)cc1OC | inactive |
| O=C(CN1C(=O)CSCC1=O)NCc1ccc(F)cc1 | inactive |
| CC1CC(=O)Nc2ccccc2N1C(=O)Cn1cnc2ccc(Br)cc2c1=O (centres undefined) | inactive |
| CC(=O)Nc1ccc(OS(=O)(=O)c2c(C)cc(C)cc2C)cc1 | inactive |
| CCOc1ncccc1C(=O)NCc1ccccc1Cl | inactive |
| CCCCCN(C(=O)CCC(=O)OCCOc1cccc(Cl)c1)c1c(N)n(CCCC)c(=O)[nH]c1=O | inactive |
| Cc1ccnc(N2CCN(C(=O)CSc3nc4ccccc4nc3N3CCC(C)CC3)CC2)c1 | inactive |
| Cc1c(C(=O)N(Cc2ccccc2Cl)C2CCS(=O)(=O)C2)oc2ccccc12 (centres undefined) | inactive |
| CCCN1CCN(C(=O)CCCn2c(C)c3cnn(-c4ccccc4)c(=O)c3c2C)CC1 | inactive |
| CCn1c(SC(C)C(=O)NC2CCCC2)nc2cc(S(N)(=O)=O)ccc21 (centres undefined) | inactive |
| Cc1ccc(Nc2nc(Cl)c(C=O)s2)cc1 | inactive |
| CCCCOc1ccc(S(=O)(=O)N2CCCCC2)cc1 | inactive |
| COc1ccccc1NC(=O)COc1ccc(C(=O)NCc2ccccc2)cc1OC | inactive |
| Cc1ccc(Cl)c(N/C=C/C(=O)c2ccccc2)c1 | inactive |
| COc1ccc(C(=O)NC(=S)Nc2ccc(NC(=O)c3ccco3)cc2)cc1[N+](=O)[O-] | inactive |
| CCN(C(=O)c1c(C)noc1C)c1c(N)n(Cc2ccccc2)c(=O)[nH]c1=O | inactive |
| CCn1nc(C)c(CNC(=O)C2CCC(=O)N(CCc3ccc(OC)cc3)C2)c1C (centres undefined) | inactive |

— PubChem BioAssay AID720518 (National Center for Advancing Translational Sciences (NCATS), 2013)
